Source: PubChem BioAssay
Active and inactive are the calls of the source.

Tests used:
[1] = E. coli DRC41 culture turbidity changes, primary screen, E. coli filamentation inducer project, strain DRC41, OD650, 48 h (AID 1152);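 also: E. coli MC1000 strain DRC41 lacking acrAB efflux pump and sulA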; conditions: E. coli DRC41 (acrAB sulA), higher = more signal, called active from +8 up or from −8 down
[2] = small-molecule binders of probe aLefty1, primary screen, biochemical, small-molecule microarray, 635/667 nm fluorescence (AID 1153); conditions: higher = more signal;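 also: score merges spot fluorescence with signal-to-noise ratio from the scanned slide images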
[3] = PSAC antagonists in infected red cells, primary screen, cell-based, P. falciparum Indochina, OD700, 1 h (AID 1154); conditions: P. falciparum Indochina infected RBC osmotic lysis, higher = more signal, called active from +8 up or from −8 down
[4] = PSAC antagonists in infected red cells, primary screen, cell-based, P. falciparum Indochina, OD700, 2 h (AID 1155);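 also: lysis reports solute entry through the parasite surface anion channel PSAC; channel blockers reduce lysis of infected cells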; conditions: P. falciparum Indochina infected erythrocytes, osmotic lysis OD700; higher = more signal, called active from +8 up or from −8 down
[5] = osmotic lysis modulators in infected erythrocytes, primary screen, PSAC antagonist project, cell-based, P. falciparum Indochina, OD700, 3 h (AID 1156); conditions: higher = more signal, called active from +8 up or from −8 down
[6] = PSAC antagonists in infected red cells, primary screen, cell-based, P. falciparum Indochina, OD700, 18 h (AID 1157); conditions: P. falciparum Indochina infected erythrocytes, osmotic lysis OD700, 18 h; higher = more signal, called active from +8 up or from −8 down
[7] = modulators of S6 phosphorylation in cells, primary screen, cell-based, A549, cytoblot, luminescence, serum-stimulated (AID 1158); conditions: A549 phospho-S6 cytoblot, 5 h, higher = more signal;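 also: serum-stimulated A549 lung adenocarcinoma cells; signal is phosphorylated S6 detected by cytoblot immunostaining with HRP secondary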
[8] = target: NADPH oxidase 2 (Homo sapiens) (UniProt P04839); experiment: NOX2-dependent H2O2 signal modulators, primary screen, NOX inhibitor project, cell-based, HEK293-NOX2, PMA-stimulated, Amplex Red fluorescence (AID 1159); conditions: 45 min, higher = more signal, called active from +8 up or from −8 down; also: test concentration not given here
[9] = target: NADPH oxidase 4 (Homo sapiens) (UniProt Q9NPH5); experiment: NOX4-dependent H2O2 signal modulators, primary screen, NOX inhibitor project, cell-based, HEK293-NOX4, tetracycline-induced, Amplex Red fluorescence (AID 1160); conditions: 45 min, higher = more signal, called active from +8 up or from −8 down
[10] = target: NADPH oxidase 5 (Homo sapiens) (UniProt Q96PH1); experiment: NOX5-dependent H2O2 signal modulators, primary screen, NOX inhibitor project, cell-based, HEK293-NOX5, Amplex Red fluorescence (AID 1161); conditions: HEK293-NOX5, ionomycin, 45 min, higher = more signal
[11] = A549 cell viability effects, profiling panel, calcein-AM fluorescence, 48 h, basal (AID 1162); conditions: higher = more signal; also: test concentration not given here
[12] = adipocyte viability effects, profiling panel, cell-based, 3T3-L1 adipocytes, calcein-AM fluorescence, 48 h, basal (AID 1163); conditions: 3T3-L1 adipocytes viability, higher = more signal; also: test concentration not given here
[13] = HepG2 cell viability effects, profiling panel, calcein-AM fluorescence, 48 h, basal (AID 1164); conditions: higher = more signal; also: test concentration not given here
[14] = MM1S cell viability effects, profiling panel, calcein-AM fluorescence, 48 h, basal (AID 1165); conditions: higher = more signal;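 also: viability of MM1S multiple myeloma cells under basal unstimulated conditions; test concentration not given here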
[15] = basal RPMI8226 viability, no added stimulus, profiling panel, cell-based, calcein-AM fluorescence, 48 h, PK04 Diversity Set (AID 1166); conditions: RPMI8226 myeloma viability, higher = more signal;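 also: cells grown under basal conditions without added stimulus; test concentration not given here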
[16] = basal HepG2 mitochondrial membrane potential changes, profiling panel, cell-based, JC-1 fluorescence, 24 h, 100 nL compound (AID 1167); conditions: higher = more signal; also: test concentration not given here
[17] = basal 3T3-L1 adipocyte mitochondrial potential changes, profiling panel, cell-based, JC-1 fluorescence, 3T3-L1 adipocytes, 24 h, 100 nL compound (AID 1168); conditions: JC-1 mitochondrial fluorescence, higher = more signal, called active from +8 up or from −8 down; also: test concentration not given here
[18] = basal RPMI8226 mitochondrial membrane potential changes, profiling panel, cell-based, JC-1 fluorescence, 24 h, 100 nL compound (AID 1169); conditions: RPMI8226 myeloma, JC-1 mitochondrial potential fluorescence, higher = more signal; also: test concentration not given here
[19] = basal MM1S mitochondrial membrane potential changes, profiling panel, cell-based, JC-1 fluorescence, 24 h, 100 nL compound (AID 1170); conditions: higher = more signal; also: test concentration not given here
[20] = A549 lung cancer cell viability effects, profiling panel, resazurin fluorescence, 24 h, PK04 Diversity Set (AID 1171); conditions: higher = more signal, called active from +8 up or from −8 down; also: test concentration not given here

NADPH oxidase 2 (Homo sapiens), sequence (P04839 whole entry, looked up): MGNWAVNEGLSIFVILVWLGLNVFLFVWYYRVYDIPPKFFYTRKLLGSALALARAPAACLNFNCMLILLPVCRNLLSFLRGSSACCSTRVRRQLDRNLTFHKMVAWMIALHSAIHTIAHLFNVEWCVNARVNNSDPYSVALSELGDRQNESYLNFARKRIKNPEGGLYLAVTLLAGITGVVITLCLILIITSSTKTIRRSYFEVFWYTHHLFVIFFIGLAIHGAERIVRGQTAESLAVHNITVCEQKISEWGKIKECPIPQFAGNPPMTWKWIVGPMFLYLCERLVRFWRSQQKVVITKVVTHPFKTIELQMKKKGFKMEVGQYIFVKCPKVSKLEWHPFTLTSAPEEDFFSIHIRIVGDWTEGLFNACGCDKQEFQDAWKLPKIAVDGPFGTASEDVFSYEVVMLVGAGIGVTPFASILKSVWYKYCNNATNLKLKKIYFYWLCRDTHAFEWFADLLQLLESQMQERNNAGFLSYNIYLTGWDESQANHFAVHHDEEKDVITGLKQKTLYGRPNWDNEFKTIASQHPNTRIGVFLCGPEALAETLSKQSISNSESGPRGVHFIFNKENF
NADPH oxidase 4 (Homo sapiens), sequence (Q9NPH5 whole entry, looked up): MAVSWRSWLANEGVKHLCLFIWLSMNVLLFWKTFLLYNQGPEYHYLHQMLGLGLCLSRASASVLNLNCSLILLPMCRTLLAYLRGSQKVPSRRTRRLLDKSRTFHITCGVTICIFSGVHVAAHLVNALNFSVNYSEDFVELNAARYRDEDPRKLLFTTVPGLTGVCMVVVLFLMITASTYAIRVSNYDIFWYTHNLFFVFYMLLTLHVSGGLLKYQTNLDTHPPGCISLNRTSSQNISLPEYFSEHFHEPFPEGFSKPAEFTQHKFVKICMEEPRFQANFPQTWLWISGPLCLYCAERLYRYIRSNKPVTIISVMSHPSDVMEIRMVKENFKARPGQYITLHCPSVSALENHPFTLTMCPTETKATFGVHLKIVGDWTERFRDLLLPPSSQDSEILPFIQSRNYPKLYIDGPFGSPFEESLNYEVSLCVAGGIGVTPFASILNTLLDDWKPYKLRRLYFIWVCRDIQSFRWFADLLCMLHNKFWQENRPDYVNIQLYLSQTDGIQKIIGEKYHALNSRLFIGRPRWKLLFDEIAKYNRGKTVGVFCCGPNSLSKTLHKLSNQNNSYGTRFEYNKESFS
NADPH oxidase 5 (Homo sapiens), sequence (Q96PH1 whole entry, looked up): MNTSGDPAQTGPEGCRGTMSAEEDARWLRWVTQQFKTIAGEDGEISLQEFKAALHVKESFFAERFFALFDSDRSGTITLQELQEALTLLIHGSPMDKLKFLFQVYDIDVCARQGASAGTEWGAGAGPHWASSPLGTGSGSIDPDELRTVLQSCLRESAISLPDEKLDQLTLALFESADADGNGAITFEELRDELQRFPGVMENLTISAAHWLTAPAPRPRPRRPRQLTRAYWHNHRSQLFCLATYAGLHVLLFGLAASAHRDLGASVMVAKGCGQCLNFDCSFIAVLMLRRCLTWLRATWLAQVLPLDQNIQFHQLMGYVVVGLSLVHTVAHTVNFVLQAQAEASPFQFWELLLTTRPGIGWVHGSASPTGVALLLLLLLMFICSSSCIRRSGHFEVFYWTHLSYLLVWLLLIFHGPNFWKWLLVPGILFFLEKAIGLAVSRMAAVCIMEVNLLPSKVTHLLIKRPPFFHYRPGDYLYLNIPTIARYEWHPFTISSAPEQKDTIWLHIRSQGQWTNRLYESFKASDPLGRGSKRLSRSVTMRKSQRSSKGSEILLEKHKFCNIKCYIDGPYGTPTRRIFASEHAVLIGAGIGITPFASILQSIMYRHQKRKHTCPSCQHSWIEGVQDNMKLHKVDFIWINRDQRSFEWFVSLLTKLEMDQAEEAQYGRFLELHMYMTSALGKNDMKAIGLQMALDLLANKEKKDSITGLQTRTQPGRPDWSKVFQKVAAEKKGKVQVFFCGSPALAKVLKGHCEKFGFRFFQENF

SMILES: O[C@@H](Cc1ccccc1)[C@@H](/C=C/C1CC1)NCc1cccc(Cl)c1
- z-score [1]: -1.12 (inactive)
- composite z-score [2]: -0.0295
- z-score [3]: 1.27 (inactive)
- z-score [4]: 1.03 (inactive)
- z-score [5]: 0.972 (inactive)
- z-score [6]: 0.721 (inactive)
- z-score [7]: 0.528
- z-score [8]: -0.115 (inactive)
- z-score [9]: -0.302 (inactive)
- z-score [10]: -2.08
- z-score [11]: 0.399
- z-score [12]: -0.15
- z-score [13]: -1.39
- z-score [14]: -3.35
- z-score [15]: -2.71
- z-score [16]: -0.626
- z-score [17]: 0.713 (inactive)
- z-score [18]: -1.01
- z-score [19]: -1.7
- z-score [20]: -0.707 (inactive)

SMILES: COCC(=C=CC[C@H](O)c1cccc(OCCO)c1)CCO
- z-score [1]: 0.223 (inactive)
- composite z-score [2]: -0.0508
- z-score [3]: 2.69 (inactive)
- z-score [4]: -0.115 (inactive)
- z-score [5]: 0.104 (inactive)
- z-score [6]: 0.0864 (inactive)
- z-score [7]: 0.0095
- z-score [8]: -1.67 (inactive)
- z-score [9]: -0.625 (inactive)
- z-score [10]: -0.539
- z-score [11]: -0.243
- z-score [12]: -0.214
- z-score [13]: -0.909
- z-score [14]: 0.269
- z-score [15]: 0.256
- z-score [16]: -0.206
- z-score [17]: 0.244 (inactive)
- z-score [18]: -0.574
- z-score [19]: -0.451
- z-score [20]: 0.614 (inactive)

SMILES: COCCOC(=O)N1C(=O)[C@@]2(c3cc(C#Cc4ccc(OC)cc4)ccc31)[C@H](c1ccc(O)cc1)N1[C@H](c3ccccc3)[C@H](c3ccccc3)OC(=O)[C@H]1[C@@H]2C(=O)Nc1nc2ccccc2s1
- z-score [1]: -1.12 (inactive)
- composite z-score [2]: 0.269
- z-score [3]: 1.41 (inactive)
- z-score [4]: 0.616 (inactive)
- z-score [5]: -1.14 (inactive)
- z-score [6]: 1.01 (inactive)
- z-score [7]: 0.263
- z-score [8]: 1.95 (inactive)
- z-score [9]: 0.183 (inactive)
- z-score [10]: -0.164
- z-score [11]: -0.738
- z-score [12]: 0.967
- z-score [13]: 0.0165
- z-score [14]: -1.55
- z-score [15]: -1.6
- z-score [16]: -2.51
- z-score [17]: -0.0239 (inactive)
- z-score [18]: -0.71
- z-score [19]: -1.34
- z-score [20]: -0.838 (inactive)

SMILES: CC=CC(O)C1C=CC2C(=O)N(C)C(=O)C2N1N(c1ccccc1)c1ccccc1 (stereo not given)
- z-score [1]: -1.3 (inactive)
- composite z-score [2]: -0.101
- z-score [3]: -0.553 (inactive)
- z-score [4]: 0.603 (inactive)
- z-score [5]: -0.461 (inactive)
- z-score [6]: 1.12 (inactive)
- z-score [7]: -0.674
- z-score [8]: -0.633 (inactive)
- z-score [9]: -0.176 (inactive)
- z-score [10]: -0.111
- z-score [11]: -0.716
- z-score [12]: -1.7
- z-score [13]: -0.967
- z-score [14]: 0.13
- z-score [15]: 0.0318
- z-score [16]: -0.0443
- z-score [17]: -0.149 (inactive)
- z-score [18]: -0.372
- z-score [19]: -0.106
- z-score [20]: -0.522 (inactive)

SMILES: OB1C=CCC(CCc2ccccc2)O1 (stereo not given)
- z-score [1]: 3.28 (inactive)
- composite z-score [2]: -0.0651
- z-score [3]: -0.263 (inactive)
- z-score [4]: -0.649 (inactive)
- z-score [5]: -1.32 (inactive)
- z-score [6]: -2.19 (inactive)
- z-score [7]: 0.946
- z-score [8]: -1.05 (inactive)
- z-score [9]: 0.69 (inactive)
- z-score [10]: 1.22
- z-score [11]: 0.345
- z-score [12]: 0.638
- z-score [13]: 0.36
- z-score [14]: 0.293
- z-score [15]: 0.364
- z-score [16]: 1.39
- z-score [17]: 0.244 (inactive)
- z-score [18]: -0.855
- z-score [19]: 0.954
- z-score [20]: -1.01 (inactive)
